Rows were chosen to be rich in hits. Some 5.7% of all compounds tested hit in one or more screens of this group.
DAX1 inh-1: inhibitors of human orphan nuclear receptor DAX1 (NR0B1); inhibition, % at 6.75 µM; HEK293 Gal4-DAX1 luciferase reporter, luminescence; P51843; AID 504766; hit rate 0.99% among 340,000;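 active = inhibition above the mean over all tested compounds plus 3 SD, cut at about 4.2% in these data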;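 also: inhibition shows as a rise in luminescence from relieved DAX1 repression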
hgDAF-12 ag: hgDAF-12 agonism, primary luciferase screen; HEK293 GAL4-hgDAF12 UAS-luciferase reporter, agonist luminescence; normalized to butyrate control; activation, % at 6.8 µM; hit rate 1.8% among 370,000; AID 687014;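 active = activation above a cutoff set at the mean of all screened compounds plus 3 SD, cut at about 10% in these data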
ssDAF12 agonist: activators of S. stercoralis DAF-12 nuclear receptor | HEK293 ssDAF-12/GRIP1 lit1-tk-luc reporter, luminescence; % of 3 µM dafachronic acid response | activation, % at 6.8 µM | hit rate 1% among 370,000 | AID 652126;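 active = activation above the mean over all tested compounds plus 3 SD, cut at about 0.9% in these data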
DAX1 inh-2: inhibitors of DAX1 repression of SF-1 activated StAR promoter | hit rate 1.1% among 370,000 | inhibition, % at 6.8 µM | HEK293T StAR-luciferase reporter, SF-1/DAX-1 repression relief;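 active = inhibition above the mean over all tested compounds plus 3 SD, cut at about 3.6% in these data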;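 also: higher inhibition means more luminescence from relief of DAX-1 repression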
AHR activator: activates the human aryl hydrocarbon receptor; activation, % at 5 µM; P35869; AID 2796; hit rate 2.5% among 320,000; AHR-responsive luciferase reporter cells, luminescence; in the data active = activation above about 47%
Target sequence (P35869 whole entry, looked up): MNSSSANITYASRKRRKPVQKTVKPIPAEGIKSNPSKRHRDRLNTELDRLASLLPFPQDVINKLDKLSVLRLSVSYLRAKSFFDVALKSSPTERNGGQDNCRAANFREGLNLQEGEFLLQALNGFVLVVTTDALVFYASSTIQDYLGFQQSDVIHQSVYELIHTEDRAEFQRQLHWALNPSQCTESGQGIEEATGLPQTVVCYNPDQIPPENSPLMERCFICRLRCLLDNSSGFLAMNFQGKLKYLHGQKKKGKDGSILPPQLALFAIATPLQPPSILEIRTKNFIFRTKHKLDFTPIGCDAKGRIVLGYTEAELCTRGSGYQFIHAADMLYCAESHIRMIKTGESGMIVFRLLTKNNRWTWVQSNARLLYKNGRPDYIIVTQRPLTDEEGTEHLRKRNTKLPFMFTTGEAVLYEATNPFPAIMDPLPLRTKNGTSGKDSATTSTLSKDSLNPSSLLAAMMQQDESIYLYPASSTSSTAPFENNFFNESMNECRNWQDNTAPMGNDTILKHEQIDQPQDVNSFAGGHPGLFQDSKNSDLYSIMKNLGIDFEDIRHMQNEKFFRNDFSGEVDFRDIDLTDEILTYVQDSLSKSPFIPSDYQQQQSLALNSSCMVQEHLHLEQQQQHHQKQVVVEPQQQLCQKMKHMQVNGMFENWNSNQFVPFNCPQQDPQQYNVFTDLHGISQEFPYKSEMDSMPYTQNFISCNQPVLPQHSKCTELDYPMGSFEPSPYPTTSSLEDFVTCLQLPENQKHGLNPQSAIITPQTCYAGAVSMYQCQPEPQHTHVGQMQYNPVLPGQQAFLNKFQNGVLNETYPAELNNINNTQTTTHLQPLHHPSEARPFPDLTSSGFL
hcDAF-12 act: H. contortus DAF-12 activation, primary screen. HEK293 hcDAF-12 lit1-tk-luc reporter, luminescence; 0% DMSO, 100% Δ7-dafachronic acid. activation, % at 6.8 µM. hit rate 1.4% among 370,000;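 active = activation above the mean of all tested compounds plus 3 SD, cut at about 5.5% in these data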
A number is an active result; 0 = inactive; - = no result given.

SMILES	DAX1 inh-1	hgDAF-12 ag	ssDAF12 agonist	DAX1 inh-2	AHR activator	hcDAF-12 act
Cc1ccc(NC(=O)/C=C2\NC(=O)CS2)cc1	0	0	0	0	61	0
Cc1c(C)c2ccc(OC(C)C(=O)N[C@@H](Cc3c[nH]c4ccccc34)C(=O)O)c(C)c2oc1=O (stereo partly drawn)	0	0	0	0	0	5.9
Cc1nn(-c2ccccc2)c(C)c1C(=O)NNC(=O)C(F)(F)F	0	0	0	0	0	0
Cc1cc(C)cc(Oc2ccc(NC(=O)C3CC=CCC3C(=O)O)cc2)c1 (stereo not drawn)	0	0	0	0	0	0
Clc1ccc(/C=N/Nc2nnc(-c3ncc[nH]3)c3ccccc23)cc1	0	0	0	0	76	0
NC(=O)c1sc2nc3c(cc2c1N)CCCCCC3	0	0	0	0	0	0
Cc1ccc2c(c1)N=C(c1ccc(F)cc1)CO2	0	0	0	0	0	0
Cc1occc1C(=O)OCC(=O)Nc1ccc(F)cc1	0	11	0	0	0	0
Cc1sc2nc(CSc3ccc([N+](=O)[O-])cc3)[nH]c(=O)c2c1C	-	-	-	-	47	-
CC(=O)OCCN1C(=O)c2ccc(-c3nc4ccccc4c(=O)o3)cc2C1=O	0	0	0	0	0	0
COC(=O)c1sc(NC(=O)CSc2nnc(Cn3nnc4ccccc43)n2C)nc1C	0	0	1.1	0	0	0
CCc1ccc(-c2nc(CS(=O)CC(=O)NC3CC3)c(C)o2)cc1 (stereo not drawn)	0	0	0	0	0	0
COc1cc(CN2CCC(Cc3ccccc3)CC2)cc(OC)c1OC	5.1	0	0	0	-	0
CC(=O)Oc1ccc2c(=O)c(Oc3ccccc3[N+](=O)[O-])coc2c1	0	0	0	0	0	0
CCn1nc(NC(=O)c2ccccn2)c2cc3cc(C)ccc3nc21	0	0	0	0	71.4	0
CSc1nsc(SCC(=O)Nc2ccccc2C(=O)O)n1	0	0	1.1	0	0	0
c1ccc(CSC2=NNC(c3ccccn3)S2)cc1 (stereo not drawn)	0	0	0	0	0	0
CCOC(=O)C1=C2NC(=O)c3ccccc3N2C(=O)C1	0	0	0	0	0	0
C=CCSc1[nH]c(=O)cc(C)c1C(N)=O	5.1	0	0	0	0	0
Cc1cc(C)nc(NC(=O)c2ccc(Cl)c([N+](=O)[O-])c2)n1	0	0	0	0	0	0
O=C(NNC(=O)c1cc2cc3ccccc3nc2s1)c1cccc(Cl)c1	0	0	0	0	48.4	0
Oc1[nH]c2ccccc2c1/C=N/c1nccs1	0	0	0	0	53	5.7
O=C(Cc1coc2ccc3ccccc3c12)NCc1ccccc1	0	0	0	0	0	0
COC(=O)c1cc(=O)n(Cc2ccc3c(c2)OCO3)c(=Nc2ccc(F)cc2)s1	0	0	0	0	0	0
Cc1ccc(Cc2c(-c3cccc(Br)c3)nc3ccc(Cl)cn23)cc1	-	0	0	0	-	0
SMILES	DAX1 inh-1	hgDAF-12 ag	ssDAF12 agonist	DAX1 inh-2	AHR activator	hcDAF-12 act
O=C(O)c1ccc(NC(=O)c2ccccc2Br)c(NC(=O)c2ccccc2Br)c1	0	0	0	0	0	0
COc1ccc(CC(=O)Nc2sccc2C#N)cc1S(=O)(=O)N1CCOCC1	0	0	0	0	0	6.0
O=C(NNC(=O)c1cccc2ccccc12)c1ccc(F)cc1	0	0	0	0	-	0
CSCC[C@H](NS(=O)(=O)c1ccc(C)cc1)C(=O)N1CCC(C(=O)N[C@H](C(=O)O)c2ccccc2)CC1	0	0	0	0	0	0
CC1=CC=CC2=NC(=O)CC(C)(C(=O)O)N12 (stereo not drawn)	0	0	0	0	0	0
COc1ccc(C(C)=O)cc1CSC(=S)N1CCSCC1	-	0	0	0	-	0
Cc1ccc(-c2nnc(-c3ccc4c(c3)OCO4)o2)cc1	0	0	0	0	78.6	0
O=C(NCc1ccncc1)c1nc(-c2cccs2)no1	0	0	0	0	0	0
Cn1cc([N+](=O)[O-])c(C(=O)NCc2cc3cc(Cl)ccc3[nH]2)n1	0	0	0	0	48	0
CN1C(=O)[C@@]2(O[C@H]3C=CC=CN3C3=C2C(=O)CCC3)c2cccc(Br)c21	-	0	0.9	0	-	0
Cn1cncc1C#Cc1ccc2cc(CCO)oc(=O)c2c1	0	0	0	0	48.5	0
O=C1c2ccccc2CN2C(=O)c3ccccc3CN12	0	0	0	0	0	0
C=CCn1c(C)cc(C(=O)CSc2nnc(C3CC3)n2C2CC2)c1C	0	0	0	4.2	0	0
O=C(N/N=C/C=C/c1ccccc1[N+](=O)[O-])c1cccnc1	0	0	0	0	71.9	0
O=C(Cc1c[nH]c2ccccc12)Nc1ccc(Nc2cccnc2)c(-c2ccc(F)c(F)c2)c1	-	0	0	0	-	0
CCc1ccccc1NC(=O)CN1C(=O)c2ccccc2S1(=O)=O	4.5	0	0	0	0	0
COc1cc(NC(=O)c2ccccc2-c2ccccc2)cc(OC)c1	0	0	0	0	47.8	0
CC1OC(CC(=O)O)CC2=C1C(=O)c1c(O)cccc1C2=O (stereo not drawn)	0	0	0	0	-	0
C/C(=N/NC(=O)c1ccccn1)c1c[nH]c2ccccc12	5.8	12	0	0	0	0
CC(=O)Nc1ccc(/C=N/Nc2nncc3ccccc23)cc1	5.0	0	0	0	-	0
Cc1ccc(OC(=O)N(C)C[C@@H]2OCc3cn(nn3)CCCC(=O)N([C@@H](C)CO)C[C@H]2C)cc1	0	0	0	0	-	0
Cc1ccc(NC(=O)Cn2nc(C(=O)O)c3ccccc3c2=O)c([N+](=O)[O-])c1	0	0	0	0	0	0
CCC(CC)C(=O)Nc1nnc(-c2cccs2)s1	0	0	0	0	73	0
O=c1oc2ccccc2c(Nc2cccc3ccccc23)c1[N+](=O)[O-]	0	0	0	0	0	0
COc1ccccc1C(CNC(=O)c1cccc(S(=O)(=O)Nc2ccc(C)cc2)c1)N1CCCC1 (stereo not drawn)	0	0	0	0	0	0
SMILES	DAX1 inh-1	hgDAF-12 ag	ssDAF12 agonist	DAX1 inh-2	AHR activator	hcDAF-12 act
COc1ccc(CCN(C)S(=O)(=O)c2cn(C)c(=O)n(C)c2=O)cc1OC	0	0	0	0	0	0
C[C@@H]1CN([C@@H](C)CO)C(=O)c2cc(Br)cnc2O[C@@H]1CN(C)C(=O)c1ccc(F)cc1	-	0	0	0	-	0
COc1ccc(S(=O)(=O)N2CCN(CC(=O)c3c(N)n(C)c(=O)n(C)c3=O)CC2)cc1OC	5.2	0	0	0	-	0
C[C@@H]1CN([C@@H](C)CO)C(=O)CCCn2cc(nn2)CO[C@H]1CN(C)C(=O)Nc1ccc2c(c1)OCO2	-	0	0	0	-	0
CCOc1ncccc1C(=O)Nc1ccccc1F	0	0	0	0	0	0
O=C(Nc1cnc2ccccn2c1=O)c1ccc(F)cc1	0	10.6	0	0	0	0
COc1ccc2sc(-c3ccccc3OC)c(C#Cc3cncn3C)c2c1	0	0	0	0	48	0

High-throughput results as filed in PubChem.
